Data as given in paper PMC4336329 (PLoS ONE, 2015).
Out of some 310,000 compounds screened, about 14,000 (4.5%) showed an effect of 50% or more. Effects have a minus sign here. This excerpt belongs to a sample that is enriched for strong results.

The compounds below were run against human ether-à-go-go-related gene (hERG) potassium channel (human, UniProt Q12809) (assay: primary screen, population patch clamp on CHO cells stably expressing hERG; higher = less effect of the substance).
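Further: peak tail current of the secondary pulse compared with the same well before compound.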

Chain of human ether-à-go-go-related gene (hERG) potassium channel (Q12809 whole entry, looked up): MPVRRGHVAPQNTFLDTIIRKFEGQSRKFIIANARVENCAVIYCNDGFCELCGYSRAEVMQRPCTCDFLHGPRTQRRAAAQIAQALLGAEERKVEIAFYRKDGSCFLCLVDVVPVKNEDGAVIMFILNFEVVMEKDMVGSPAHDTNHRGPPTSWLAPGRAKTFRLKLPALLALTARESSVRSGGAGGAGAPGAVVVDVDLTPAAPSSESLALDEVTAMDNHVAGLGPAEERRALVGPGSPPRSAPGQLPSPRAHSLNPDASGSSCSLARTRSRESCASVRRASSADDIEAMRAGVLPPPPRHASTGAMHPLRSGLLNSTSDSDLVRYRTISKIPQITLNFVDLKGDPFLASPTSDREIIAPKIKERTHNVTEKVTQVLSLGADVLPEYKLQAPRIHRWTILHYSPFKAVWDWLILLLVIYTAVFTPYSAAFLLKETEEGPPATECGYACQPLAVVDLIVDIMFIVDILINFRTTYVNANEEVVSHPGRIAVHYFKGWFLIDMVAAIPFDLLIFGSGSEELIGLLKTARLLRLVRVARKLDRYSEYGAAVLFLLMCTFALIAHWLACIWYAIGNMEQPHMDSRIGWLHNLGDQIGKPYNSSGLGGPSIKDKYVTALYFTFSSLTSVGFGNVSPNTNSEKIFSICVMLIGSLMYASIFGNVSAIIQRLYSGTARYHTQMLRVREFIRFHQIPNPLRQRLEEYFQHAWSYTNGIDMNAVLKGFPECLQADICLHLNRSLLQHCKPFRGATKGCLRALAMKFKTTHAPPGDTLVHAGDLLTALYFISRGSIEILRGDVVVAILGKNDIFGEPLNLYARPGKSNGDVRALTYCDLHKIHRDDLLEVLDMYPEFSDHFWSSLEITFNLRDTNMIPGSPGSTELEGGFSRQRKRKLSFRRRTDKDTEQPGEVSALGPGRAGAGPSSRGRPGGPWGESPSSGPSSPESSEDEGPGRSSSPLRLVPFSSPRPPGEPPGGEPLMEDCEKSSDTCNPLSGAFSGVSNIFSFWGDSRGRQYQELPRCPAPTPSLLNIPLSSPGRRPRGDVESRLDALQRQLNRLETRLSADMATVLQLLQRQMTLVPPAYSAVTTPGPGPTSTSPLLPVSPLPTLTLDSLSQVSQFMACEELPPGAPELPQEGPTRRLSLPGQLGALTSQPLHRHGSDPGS

| Compound | hERG current change (%, negative = inhibition) at 10uM |
| --- | --- |
| Cc1nc2ccccn2c1-c1csc(NCc2ccco2)n1 | -74.6% |
| O=C(CSc1nc2ccccc2c(=O)n1CCCN1CCOCC1)NC12CC3CC(CC(C3)C1)C2 | -67.8% |
| COC(=O)Cc1c[nH]c2cccc(OCC(O)CN(Cc3ccccc3)C(C)C)c12.O=C(O)c1ccccc1O (centres unmarked) | -63% |
| CCOc1ccccc1Cn1c(=O)sc2ccccc21 | 7.43% |
| O=C(NCCCn1ccnc1)/C(=C\c1cccs1)NC(=O)c1cccs1 | -62% |
| Cc1noc(C)c1CC(=O)N1CCCC(C(=O)c2ccc(C(C)(C)C)cc2)C1 (centres unmarked) | -18.8% |
| COc1cc(OC)cc(C(=O)N[C@H](C(=O)OCC(=O)Nc2ccc(F)c(F)c2)C(C)C)c1 | -8.85% |
| Cl.Fc1ccccc1Nc1nc(Cl)nc(Cl)n1 | 7.69% |
| COc1ccccc1/C=N\Nc1ccccc1[N+](=O)[O-] | 21.7% |
| CCC(=O)N(CCCN(C)C)c1nc(-c2cc(OC)ccc2OC)cs1.Cl | -37.3% |
| Clc1ccc(Cn2c(-c3cccnc3Cl)nc3ccccc32)c(Cl)c1 | -22.1% |
| CCN(CC)C(=O)C1CCCN(c2ccc([N+](=O)[O-])cc2[N+](=O)[O-])C1 (centres unmarked) | -38.3% |
| COc1ccc(CC(=O)OC2CCCN(C)C2)cc1.Cl (centres unmarked) | 19.3% |
| COc1ccc(CCN2CC(C(=O)NCc3ccccc3)CCC2=O)cc1 (centres unmarked) | -8.79% |
| Cc1ccc(C(=O)N2CCN(c3ccc(F)cc3)CC2)cc1S(=O)(=O)N1CCCCC1 | -54% |
| COc1ccc(N2CCN(C(=O)C3(S(=O)(=O)c4ccc(C)cc4)CC3)CC2)cc1 | -53.7% |
| COc1ccc(CCNC(=O)CN2CCN(c3ccccc3Cl)CC2)cc1 | -19% |
| COc1ccc(-c2oc3ncn(CCN4CCOCC4)c(=N)c3c2-c2ccc(OC)cc2)cc1 | -70.3% |
| CCc1ccc(CNC(=O)c2ccc(OC)c(OC3CCN(C(C)C)CC3)c2)nc1 | -7.31% |
| COc1ccc(CNc2nc3nc(C)c(Cl)c(C)n3n2)cc1 | 2.05% |
| CCn1c(SCc2nc(-c3ccc(OC)c(OC)c3)no2)nnc1-c1cccs1 | -40.1% |
| COCCN=c1scc(-c2cccs2)n1/N=C/c1ccc(O)c(O)c1O | 6.24% |

| Compound | hERG current change (%, negative = inhibition) at 10uM |
| --- | --- |
| Cc1ccc(C(=O)N/C(=C\c2ccc(F)cc2)C(=O)NCCCn2ccnc2)cc1 | -77.5% |
| Cc1ccc2cc3cc(C(=O)NCCCN4CCCC4=O)oc3nc2c1 | 2.4% |
| Cn1ccs/c1=N\C(=O)Nc1cccc(Cl)c1 | 0.433% |
| Cc1oc(-c2ccc(Cl)cc2)nc1CN1CCC(C(=O)NCCCN2CCCC(C)C2)CC1 (centres unmarked) | -16.5% |
| COc1ccccc1NC(=O)CCCC(=O)OCC(F)(F)C(F)F | -1.37% |
| CCOc1ccc(NC(=O)Nc2cc(C(=O)O)ccc2N2CC3CC(C2)c2cccc(=O)n2C3)cc1 (centres unmarked) | 12.4% |
| O=C(c1ccco1)N1CCCSC1=Nc1ccccc1 | 12% |
| Cc1ccc(S(=O)(=O)c2c(N)n(CCCO)c3nc4ccccc4nc23)cc1 | -21.4% |
| CCOC(=O)c1cccc(NC(=O)CCc2nnc3ccc(N4CCCCC4)nn23)c1 | 7.86% |
| Cc1nc2cc(NS(=O)(=O)c3cccc(F)c3)ccc2s1 | 7.97% |
| FC(F)Oc1ccc(NC(=S)Nc2ccc3cn[nH]c3c2)cc1 | -79.5% |
| CN1CCN(c2ccc(NC(=S)NC(=O)c3cccc4c(Cl)cccc34)cc2)CC1 | 0.63% |
| COC(=O)c1sccc1NC(=S)N1C(C)CCCC1C (centres unmarked) | -7.4% |
| COc1ccc(OC)c(S(=O)(=O)Nc2cc3c4c(c2)CCN4C(=O)CC3)c1 | -2.69% |
| CCc1cc2c(NCCC(=O)O)ncnc2s1 | 4.76% |
| COc1ccccc1N1CCN(CCCNC(=O)Nc2ccccc2)CC1 | -59.8% |
| O=[N+]([O-])CC(=Nc1ccc(Cl)cc1)N/N=C\c1oc(O)c2ccccc12 | 5.58% |
| COc1ccc(CC(C)N2CCN(Cc3ccccc3)CC2)cc1OC (centres unmarked) | -33.1% |
| COc1ccc(NC(=O)CN(C)C(=O)c2cn(-c3ccccc3)nc2-c2ccc(OC)cc2)cc1 | -7.66% |
| c1ccc2c(c1)CCCN2Cc1nnnn1C1CCCC1 | -3.84% |
| COc1ccccc1NS(=O)(=O)c1cc(C(=O)NCC(c2ccc(F)cc2)N2CCOCC2)ccc1C (centres unmarked) | -19.1% |
| COc1cc2c(c(O)c1OC)-c1c(cc(OC)c(OC)c1OC)C[C@@H](C)[C@@H](C)C2 | -78.6% |
